Only some compounds are listed: those with a hit (about 2.3% of all), similar ones and a draw of the others.
AmpC no deterg: inhibitors of E. coli AmpC beta-lactamase without detergent; P00811; AmpC nitrocefin hydrolysis, absorbance 480 nm, 0.0001% Triton; Potency, µM (titrated, usually from 57.1 µM), for inactives: at the top dose activity change, negative = inhibition, usual class: inhibitors; actives 0.52% (n = 330,000); AID 485341;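 note: potency is the fitted concentration of half-maximal effect; plate controls were no compound for no effect and no enzyme for full effect; nearly all actives have a fitted effect of over 20% in size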
Target sequence (P00811 whole entry, looked up): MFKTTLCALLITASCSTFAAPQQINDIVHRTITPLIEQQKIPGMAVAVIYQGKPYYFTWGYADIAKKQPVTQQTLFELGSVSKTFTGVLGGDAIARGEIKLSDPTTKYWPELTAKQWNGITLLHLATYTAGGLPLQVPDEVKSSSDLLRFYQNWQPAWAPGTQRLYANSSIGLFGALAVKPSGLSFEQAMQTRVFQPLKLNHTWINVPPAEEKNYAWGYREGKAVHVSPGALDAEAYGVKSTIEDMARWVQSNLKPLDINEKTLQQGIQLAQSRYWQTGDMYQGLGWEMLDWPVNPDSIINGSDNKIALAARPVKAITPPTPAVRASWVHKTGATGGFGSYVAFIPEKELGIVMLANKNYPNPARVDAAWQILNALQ
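AmpC (5.3 nM in the dispensed reagent) in 20 mM phosphate pH 7.0 with 0.01% (detergent screen) or 0.0001% Triton X-100 was preincubated with compounds for 15 min at room temperature. Nitrocefin was then added from an 800 uM solution, and hydrolysis was followed at 480 nm.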
Marburg entry inh: inhibitors of Marburg virus binding or cell entry | Marburg virus pseudotyped entry inhibition, cell reporter | Potency, µM (doses to about 37.8 µM), inactives show top-dose activity change, negative = inhibition, hits mostly inhibitors | actives 1.8% (n = 300,000) | AID 540276; calls by dose curve; tested in HEK293 cells; note: potency is the fitted concentration of half-maximal effect; % is set by controls: 0 for no effect and ±100 for the full control effect
AMA1 RON2 block: disrupts binding of P. falciparum AMA1 to RON2. AlphaScreen AMA1-biotinylated RON2 peptide binding. Potency, µM (highest dose often 58.2 µM), without a hit: at the highest dose activity change, negative = inhibition, most hits filed as inhibitors. actives 0.2% (n = 360,000). AID 720542;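 note: potency is the fitted concentration of half-maximal effect; 0% = vehicle wells and -100% = peptide control; nearly all actives have a fitted effect of over 45% in size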
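AMA1 (3D7) with his tag at 25 nM final met compounds first, then biotinylated RON2 peptide at 25 nM; detection used donor plus acceptor beads, 10 µg/mL apiece, read by AlphaScreen after 30 min at room temperature.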
Lassa entry inh: inhibitors of Lassa virus binding or cell entry; actives 1.2% (n = 300,000); Potency, µM (highest dose often 37.9 µM), for inactives: at the highest dose activity change, negative = inhibition, actives largely listed as inhibitors; Lassa virus pseudotype entry inhibition, cell reporter; calls by dose curve; tested in HEK293 cells; note: potency is the fitted concentration of half-maximal effect; % is set by controls: 0 for no effect and ±100 for the full control effect; nearly all actives have a fitted effect of over 50% in size
AmpC inh detg: inhibitors of E. coli AmpC beta-lactamase with detergent; actives 0.041% (n = 370,000); Potency, µM (series often up to 114 µM), for inactives: at the highest dose activity change, negative = inhibition, actives largely listed as inhibitors; AmpC hydrolysis of nitrocefin, absorbance 480 nm, 0.01% Triton;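 note: potency is the fitted concentration of half-maximal effect; 0% = no-compound wells and -100% = no-enzyme wells; nearly all actives have a fitted effect of over 25% in size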
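20 mM phosphate pH 7.0 + 0.01% (detergent screen) or 0.0001% Triton X-100; 5.3 nM AmpC reagent; cpd preinc 15 min RT; nitrocefin (800 uM stock) to start; A480 q20 s × 4 min; Activity was normalised to no-enzyme and no-compound control wells.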
HeLa G2M arrest: causes HeLa cells to arrest in G2/M phase | shares compounds with Marburg entry inh | actives 60% (n = 25) | HeLa cell cycle G2/M arrest, Hoechst DNA content imaging | Potency, µM, actives largely listed as inhibitors
WI-38 cytotox: toxic to WI-38 fibroblasts in PNC inhibitor counter-screen | 120 tested, under 10 active | shares compounds with Marburg entry inh | AID 2729 | Potency, µM (titrated, usually from 46.1 µM), inactives show at the highest dose activity change, negative = cytotoxicity, hits mostly inhibitors | WI-38 normal lung fibroblasts, ATPLite luminescence ATP viability, 24 h
PNC assembly inh: confirmation of perinucleolar compartment assembly inhibitors; Potency, µM (top dose mostly 46.1 µM), inactives show at the top dose activity, negative = PNC inhibition, most hits filed as inhibitors; shares compounds with Marburg entry inh; AID 2730; PC3M PTB-GFP, PNC prevalence imaging, 16 h; actives 50% (n = 120)
PC3M caspase: counter-screen for PNC inhibitors: PC3M caspase 3/7 activation; activity change, positive = activation, % at 46.1 µM; 120 tested, under 10 active; AID 2731; PC3M-GFP caspase 3/7 activation, luminescence, 24 h; shares compounds with Marburg entry inh
Starred values were filed as active, the others as inactive; u = inconclusive; x = no result given; [ ] = remark or other dose. Unless noted, calls come from the whole dose curve; as a rule, active = well fitted curve in the direction sought with a large enough effect; inconclusive = small, poorly fitted or top-dose-only effect, or another doubt; inactive = no such curve, though single readings can be large; an effect the other way counts as inactive or inconclusive.

SMILES	AmpC no deterg	Marburg entry inh	AMA1 RON2 block	Lassa entry inh	AmpC inh detg	WI-38 cytotox	PNC assembly inh	PC3M caspase	others
Cc1cnc(NC(=O)COc2cccc3c2OC(C)(C)C3)s1	13.1%	u	-13.9%	0.708µM*	u	-4.3%	7.94µM*	-3.0
Cc1ccc(CCNC(=O)c2cn(C)c3ccc(S(=O)(=O)N4CCC(C)CC4)cc3c2=O)cc1	x	0.8%[46.1 µM]	x	2.2%[46.1 µM]	-1.2%	x	x	x
O=C(N/N=C\c1ccc([N+](=O)[O-])s1)c1cncc(Br)c1	-7.4%	2.59µM*	25.8%	2.91µM*	u	-26.3%	22.4µM*	u
O=C(Cn1cc(C(=O)C(F)(F)F)c2ccccc21)N1CCCCCC1	x	10.1%[46.1 µM]	x	-17.9%[46.1 µM]	-5.2%	x	x	x
Cc1ccc(C)c(CN2C(=O)c3ccccc3S(=O)(=O)c3ccc(C(=O)N4CCCCC4)cc32)c1	x	u	x	u	-14.5%	x	x	x
COc1cc(/C=N/NC(=O)c2cc(-c3cccn3C)n[nH]2)cc(OC)c1OC	-30.3%	-8.9%	13.4%	-3.5%	u	x	x	x
COc1ccc(CN2C(=O)N(c3ccc(F)cc3)C(=O)C2CC(=O)Nc2cc(OC)cc(OC)c2)cc1 (stereo not given)	x	x	x	-25.0%[46.1 µM]	-3.3%	x	x	x
C#CCn1c(C)cc(C)c(S(=O)(=O)c2ccccc2)c1=O	-9.2%	4.7%[46.1 µM]	-1.8%	9.6%	0.6%	x	x	x
Cc1cc[n+](C2=C([O-])c3ccccc3C(=O)/C2=N\S(=O)(=O)c2cccs2)cc1C	-45.0%	u	-8.4%	u	-12.3%	-23.7%	u	u
CCOC(=O)CSc1nc2c(sc3ccc([N+](=O)[O-])cc32)c(=O)n1Cc1ccco1	-47.3%	9.5%	8.7%	2.5%	1.2%	4.9%	-11.7%	3.1
COc1ccc(-n2c(SC(C)C(=O)Nc3ncc(Cl)cc3Cl)nc3ccccc32)cc1 (stereo not given)	0.1%	u	-6.9%	0.251µM*	2.9%	u	3.16µM*	3.7
O=C(N/N=C/c1ccccc1O)c1cccc(C(F)(F)F)c1	-16.3%	5.62µM*	59.7%	u	-13.4%	-7.3%	28.2µM*	-0.3
Cc1cccc(Nc2nnc(-n3nc(C)cc3C)c3ccccc23)c1	x	u	x	u	8.3%	x	x	x
O=C(Nc1noc2ccccc12)c1ccc(F)cc1	x	u	x	13.1%[46.1 µM]	11.9%	x	x	x
Cc1ccc(Cl)cc1N(CC(=O)N1CCOCC1)S(C)(=O)=O	-18.1%	x	-1.4%	x	-7.0%	x	x	x
COc1ccc(-c2nc3sc(CCNC(=O)C(=O)Nc4ccc(C)c(F)c4)c(C)n3n2)cc1	x	x	x	-15.9%[46.1 µM]	-0.3%	x	x	x
COc1cccc(/C=N/NC(=O)c2cc(-c3cccn3C)n[nH]2)c1O	-15.8%	8.91µM*	13.7%	2.24µM*	u	x	x	x
COc1cc(OC)c(/C=C2/C(=O)Nc3ccccc32)c(OC)c1	x	0.891µM*	x	u	x	x	x	x	HeLa G2M arrest=2*
O=c1c2ccccc2nnn1CSc1ccc2ccccc2n1	-9.9%	13.4%	3.0%	-0.6%	-2.1%	19.3%	u	-8.0
COc1cccc(/C=N/NC(=O)c2cc(-c3cccn3C)n[nH]2)c1	12.6µM*	-7.7%	-22.8%	-1.5%	-13.6%	x	x	x
COc1ccc(Cc2nnc(N/N=C/c3ccc(Br)cc3)[nH]c2=O)cc1OC	-24.2%	x	8.3%	x	-5.7%	x	x	x
Cc1c(C#N)c(N)nc2c3c(sc12)NC(=O)CC3c1ccccc1 (stereo not given)	-17.9%	u	2.2%	1.0%	-9.4%	x	x	x
Cc1ccc(Cl)cc1N(CC(=O)N1CCCCCC1)S(C)(=O)=O	-2.9%	6.8%	10.0%	8.6%	u	6.1%	8.1%	-6.2
C/C(N)=C(/C#N)C(=O)COC(=O)c1cc(C)n(-c2ccc(F)cc2)c1C	56.6%	2µM*	17.9%	u	9.1%	-3.9%	12.6µM*	-8.5
COc1ccc(Cc2nnc(N/N=C/c3ccc(O)cc3)[nH]c2=O)cc1OC	-36.0%	u	u	u	-1.7%	u	u	-2.0
SMILES	AmpC no deterg	Marburg entry inh	AMA1 RON2 block	Lassa entry inh	AmpC inh detg	WI-38 cytotox	PNC assembly inh	PC3M caspase	others
CCc1cccc(C)c1NC(=O)c1cc(S(=O)(=O)N2CCN(c3ccccc3)CC2)ccc1F	x	x	x	-11.3%[46.1 µM]	1.9%	x	x	x
CCOc1cccc(C(=O)N(Cc2ccc(C)o2)C2CCS(=O)(=O)C2)c1 (stereo not given)	x	u	x	0.4%[46.1 µM]	19.6%	x	x	x
CCc1ccc(NC(=O)CN2C(=O)C(c3ccc(F)cc3)=NC2(C)C)cc1	x	-11.7%[46.1 µM]	x	28.6%[46.1 µM]	0.9%	x	x	x
CN(C)CCCN1c2ccccc2Sc2ccc3ccccc3c21	x	u	-22.4%	u	x	x	x	x
CNC1=C(N(C(C)=O)c2ccc(Br)cc2)C(=O)c2ccccc2C1=O	-13.5%	2.31µM*	-0.9%	5.62µM*	u	u	u	u
O=C(N/N=C/c1cc(Cl)ccc1O)C(=O)Nc1ccccc1OC(F)(F)C(F)F	-17.3%	u	22.6%	u	-7.0%	-7.8%	u	6.4
Cc1c(C#N)c(N)nc2c3c(sc12)NC(=O)CC3c1ccc(F)cc1 (stereo not given)	-7.9%	u	-3.6%	14.9%	4.3%	-11.8%	-10.4%	-5.8
CN(C)CCCN1c2ccccc2Sc2ccc(Cl)cc21	60.9%	5.62µM*	u	23.1µM*	-18.0%	x	x	x	HeLa G2M arrest=u
COc1ccc(C(=O)N/N=C/c2ccc3cccc(OCc4ccccc4)c3n2)cc1	-22.8%	u	5.9%	u	-13.7%	x	x	x
CC(=O)O[C@H]1C(=O)[C@@]2(C)C([C@H](OC(=O)c3ccccc3)[C@]3(O)C[C@H](OC(=O)[C@H](O)[C@@H](NC(=O)c4ccccc4)c4ccccc4)C(C)=C1C3(C)C)[C@]1(OC(C)=O)CO[C@@H]1C[C@@H]2O (stereo not given in full)	x	0.251µM*	x	u	x	x	x	x	HeLa G2M arrest=0.0126*
CNc1ccc2oc(C[C@H]3O[C@@]4(CC[C@H]3C)O[C@H]([C@H](C)C(=O)c3ccc[nH]3)[C@H](C)C[C@H]4C)nc2c1C(=O)O	-19.5%	2.91µM*	80.4%	0.231µM*	-6.2%	x	x	x	HeLa G2M arrest=4.47*
C#CCn1c(S(=O)(=O)Cc2ccc(C)cc2)nc(-c2ccccc2)c1-c1ccccc1	-29.7%	4.61µM*	-19.4%	3.26µM*	-9.2%	3.4%	7.94µM*	-5.2

Screens from PubChem BioAssay.
